Shown are actives, neighbours in structure and some others; about 2.4% of the full set was active somewhere.
Pol eta inh = inhibitors of human DNA polymerase eta; Q9Y253; recombinant Pol eta, fluorescent DNA replication assay; Potency, µM (top dose mostly 114 µM), for the others: at the top dose activity change, negative = inhibition, actives largely listed as inhibitors; actives 1.2% (n = 390,000); note: % is set by controls: 0 for no effect and ±100 for the full control effect
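Fluorescent replication assay: 50 nM final substrate added after a 15 min room-temperature compound preincubation with 10 nM enzyme. Signal taken at 0 min and again at 10 min.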
WRN helicase inh = WRN helicase (human) inhibition; Potency, µM (highest dose often 114 µM), for the others: top-dose activity change, negative = inhibition, hits mostly inhibitors; WRN helicase unwinding, fluorescent forked duplex, kinetic; Q14191; actives 0.46% (n = 360,000); AID 651768; note: % is set by controls: 0 for no effect and ±100 for the full control effect; nearly all actives have a fitted effect of over 55% in size
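Fluorescence dequenching readout, ex 525 nm/em 598 nm, kinetic mode: forked duplex DNA (100 nM final) with adjacent fluorophore and quencher unwound by WRN (20 nM final) with 2 mM ATP. Compound preincubation 15 min, room temperature.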
Pol beta inh = inhibitors of human DNA polymerase beta. AID 485314. Potency, µM (series often up to 114 µM), inactives show at the highest dose activity change, negative = inhibition, actives largely listed as inhibitors. P06746. Pol beta primer extension/strand displacement, fluorescence kinetic. actives 1.3% (n = 340,000); note: % is set by controls: 0 for no effect and ±100 for the full control effect
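10 nM enzyme + cpd, 15 min RT; start with substrate 50 nM final; read 0 min and after 10 min RT. Corrected, normalized data; 4-parameter Hill curve fit.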
FEN1 inh = human FEN1 inhibition. AID 588795. Recombinant FEN1 flap cleavage, fluorescence, 15 min. actives 0.35% (n = 390,000). Potency, µM (series often up to 114 µM), for the others: top-dose activity change, negative = inhibition, most hits filed as inhibitors; note: % is set by controls: 0 for no effect and ±100 for the full control effect; nearly all actives have a fitted effect of over 65% in size
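Reaction started by adding substrate (50 nM final) to 10 nM enzyme after 15 min room-temperature compound preincubation. Reads at 0 and 15 min, with data normalized and fitted to a four-parameter Hill equation.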
Pol kappa inh = blocks human DNA polymerase kappa activity; AID 588579; Potency, µM (doses to about 107 µM), inactives show at the top dose activity, negative = inhibition, usual class: inhibitors; purified Pol kappa, fluorescent DNA synthesis assay, 10 min; actives 0.53% (n = 400,000); note: % is set by controls: 0 for no effect and ±100 for the full control effect
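10 nM Pol kappa was preincubated with compounds for 15 min at room temperature. Reaction started with 50 nM (final) substrate. Fluorescence read kinetically at 0 and 10 min.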
Pol iota inh = blocks human DNA polymerase iota activity; Q9UNA4; Pol iota fluorescent replication assay, 10 min; Potency, µM (top dose mostly 115 µM), inactives show top-dose activity, negative = inhibition, actives largely listed as inhibitors; actives 1% (n = 390,000); AID 588590
Target sequence (Q9UNA4 whole entry, looked up): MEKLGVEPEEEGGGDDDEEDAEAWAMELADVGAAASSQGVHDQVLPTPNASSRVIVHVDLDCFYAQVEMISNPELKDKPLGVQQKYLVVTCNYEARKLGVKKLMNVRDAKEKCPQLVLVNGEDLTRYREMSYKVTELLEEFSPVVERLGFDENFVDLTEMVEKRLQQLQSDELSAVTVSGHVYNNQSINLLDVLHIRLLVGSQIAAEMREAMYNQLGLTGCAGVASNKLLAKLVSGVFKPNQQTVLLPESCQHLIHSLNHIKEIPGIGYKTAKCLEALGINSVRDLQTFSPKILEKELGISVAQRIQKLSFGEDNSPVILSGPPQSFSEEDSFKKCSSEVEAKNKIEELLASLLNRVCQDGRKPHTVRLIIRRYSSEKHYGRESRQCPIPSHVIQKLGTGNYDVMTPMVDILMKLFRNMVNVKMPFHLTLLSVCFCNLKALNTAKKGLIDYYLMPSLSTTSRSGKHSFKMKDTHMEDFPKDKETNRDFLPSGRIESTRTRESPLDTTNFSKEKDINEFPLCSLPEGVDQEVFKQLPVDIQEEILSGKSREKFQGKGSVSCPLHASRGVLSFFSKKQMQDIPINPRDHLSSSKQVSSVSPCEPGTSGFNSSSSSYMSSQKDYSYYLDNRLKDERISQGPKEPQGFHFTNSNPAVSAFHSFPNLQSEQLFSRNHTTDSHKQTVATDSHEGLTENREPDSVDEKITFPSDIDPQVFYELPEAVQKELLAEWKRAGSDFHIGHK
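Fluorescent replication assay read twice, at 0 min and 10 min after adding 50 nM (final) substrate. Enzyme (10 nM) and compounds were first incubated 15 min at room temperature; enzyme-free buffer wells were negative controls.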
Starred values were filed as active, the others as inactive; ? = inconclusive; · = no result shown; [ ] = dose if it differs, or a comment. Calls come from the whole dose curve; as a rule, active = well fitted curve in the direction sought with a large enough effect; inconclusive = small, poorly fitted or top-dose-only effect, or another doubt; inactive = no such curve, though single readings can be large; an effect the other way counts as inactive or inconclusive. Potency is the fitted concentration of half-maximal effect.

SMILES | Pol eta inh | WRN helicase inh | Pol beta inh | FEN1 inh | Pol kappa inh | Pol iota inh
CCCCCOc1ccc(/C=c2\sc3nc(=O)c(-c4ccccc4)nn3c2=O)cc1OC | -3% | -22% | -8% | -1% | -19% | 7%
Cc1c(C(=O)N(Cc2ccco2)Cc2cccs2)oc2ccccc12 | ? | -33% | · | -10% | ? | 40µM*
COC(=O)c1sccc1NC(=O)Nc1ccc(C)cc1 | -11% | 1% | -2% | -13% | -7% | -15%
CCC1CN(C(=O)N2CCC(C(=O)NCc3cccc(F)c3)CC2)c2cc(C)ccc2O1 (stereo not given) | -8% | · | -23% | ? | ? | 79µM*
COc1cccc(OCc2nnc(SCC(=O)NCc3ccco3)n2CCc2ccccc2)c1 | 14µM* | -19%[57.1 µM] | 22µM* | -3% | ? | ?
Cc1occc1-c1nnc(SCc2cc(=O)n3cc(Br)ccc3n2)n1C | ? | -14% | 45µM* | -3% | -45% | ?
CCC(=O)O[C@@H]1[C@H](C)O[C@H](O[C@H]2[C@@H](N(C)C)[C@H](O)[C@@H](O[C@@H]3[C@@H](CC=O)C[C@@H](C)[C@@H](O)/C=C\C=C/C[C@@H](C)OC(=O)C[C@@H](OC(=O)CC)[C@H]3OC)O[C@H]2C)C[C@]1(C)O | · | · | · | · | -7%[19.4 µM] | ·
COc1ccc(C2=CC3=C(Br)C(=O)C(C)(OC(=O)c4ccco4)C(=O)C3=CO2)cc1 (stereo not given) | ? | 45µM* | 20µM* | 40µM* | 79µM* | 18µM*
N#CC1=C(S)N(c2ccc(F)cc2)C(c2cccs2)NC1=O (stereo not given) | -14% | -14% | 0% | 9% | -13% | 12%
CCCCc1nc2sc3c(SCC(=O)NCc4ccco4)ncnc3c2c2c1CCC2 | 22µM* | -19% | ? | 6% | -21% | -15%
Fc1cc(Br)ccc1Nc1c2c(nc3nc(-c4cccs4)nn13)CCCC2 | -17% | · | 0% | 12% | -4%[60.1 µM] | -15%
O=C(/C=C/c1ccco1)NCc1ccco1 | ? | -14% | 10µM* | -4% | -35% | ?
N#Cc1c2c(c(-c3ccco3)[nH]c1=O)CCCC2 | -6% | ? | 2% | 4% | ? | 28µM*
CCSC1=N/C(=C\c2ccc(-c3ccccc3[N+](=O)[O-])o2)C(=O)S1 | -5% | -15% | -16% | -3% | 1% | 6%
CC(C)NS(=O)(=O)c1ccc2nc(NC(=O)c3cncc(Br)c3)sc2c1 | -15% | · | -10% | -11% | -9%[60.1 µM] | 17%
O=[N+]([O-])c1ccc(-c2nc(NCc3ccccc3)c3ccccc3n2)cc1 | 79µM* | -9%[57.1 µM] | 1% | -2% | -16% | 46%
O=C(CCc1nc2sc3c(c2c(=O)[nH]1)CCCC3)Nc1cccc(Cl)c1 | 13µM* | -20% | · | -6% | -32% | 79µM*
COCCCNC(=O)CSc1nc2nc(C)c(Cc3ccccc3Cl)c(C)n2n1 | -9% | · | 1% | 15% | -23% | 14%
CN(C)S(=O)(=O)c1cccc(NC(=O)C2Cc3ccccc3CN2C(=O)c2ccco2)c1 (stereo not given) | ? | -30% | ? | -5% | -32% | 35µM*
O=C(Nc1ccc2oc(-c3ccc(Cl)c(Cl)c3)nc2c1)c1ncn[nH]1 | ? | -14%[57.1 µM] | 11µM* | -23% | ? | ?
Nc1ccc(O)c2c(=O)cc(-c3ccccc3Cl)oc12 | -12% | -12% | 22µM* | -8% | -11% | -19%
Cc1cc(/C=C2/C(=N)N3C(c4ccccc4)=CSC3=NC2=O)c(C)n1-c1ccc(Cl)cc1 | -4% | 0% | · | -10% | -3% | 39%
CCOC(=O)C1CCN(S(=O)(=O)c2ccc3c(c2)CC(=O)N3C)CC1 | ? | 5% | -3% | -5% | -12% | 14µM*
CC1C(=O)Nc2ccc(S(=O)(=O)N3CCN(c4cccc(C(F)(F)F)c4)CC3)cc2NC1=O (stereo not given) | 0% | -8%[11.6 µM] | ? | 17% | -10% | 35µM*
O=C(N/N=C/c1ccco1)c1cccc(N2CCCC2=O)c1 | ? | -33%[57.1 µM] | ? | -7% | -7% | ?
CC(=O)Nc1ccc(/C=C/C(=O)c2ccc3c(c2)OCCO3)cc1 | -22% | -5% | 16% | 9% | -17% | ?
Cc1ccc(S(=O)(=O)N2[C@H](CC(=O)Oc3ccccc3)OC[C@@H]2C(C)C)cc1 | · | 1% | · | · | · | ·
CCN(CC)C(=O)Oc1ccc2c(c1)O/C(=C\c1ccco1)C2=O | -26% | 7% | 45µM* | -26% | -12% | ?
O=c1c2c(nc3cc(-c4ccccc4Cl)[nH]n13)CCS2 | 0% | -12% | 35µM* | -19% | -16% | -8%

From PubChem BioAssay
